# Results taken from PubChem BioAssay (NCATS).
# Results filed as inconclusive are left out. Where a call stands in place of a potency, no number is given. The source made the active and inactive calls. The call rests on the fitted dose curve; in most records, active means well fitted inhibition curve with a large enough effect; inconclusive means small, poorly fitted or top-dose-only effect; inactive means no such curve, though single readings can be large or run the other way.
# Assay: qHTS assay for measurement of the activity of small molecule inhibitors on Zika virus induced Caspase-3 activity in human iPSC derived neural progenitor cells (hNPCs) (AID 1224857); further: nearly all actives have a fitted effect of over 65% in size
# Details: hNPCs ZIKV-induced caspase-3/7, Caspase-Glo luminescence, 6 h; series mostly up to 45.7 µM
# How it was run: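 Quantitative HTS format: human iPSC neural progenitors, 1 h compound pretreatment, ZIKV 2 FFU/cell for 6 h at 37 C. Percent inhibition derived from luminescent caspase-3/7 signal between uninfected and infected controls.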
row,SMILES,Potency
1,CCN(CC)C(=O)N[C@@H]1C=C2c3cccc4[nH]cc(c34)C[C@@H]2N(C)C1,inactive
2,CCN(CC)CCOC(=O)C(O)(c1ccccc1)c1ccccc1,inactive
3,C[C@H]1O[C@@H](O[C@H]2[C@@H](O)C[C@H](O[C@H]3[C@@H](O)C[C@H](O[C@H]4CC[C@@]5(C)[C@H](CC[C@@H]6[C@@H]5CC[C@]5(C)[C@@H](C7=CC(=O)OC7)CC[C@]65O)C4)O[C@@H]3C)O[C@@H]2C)C[C@H](O)[C@@H]1O,inactive
4,Cc1cccc(C)c1NC1=NCCCS1,inactive
5,CC[N+]1(C)CCCC(OC(=O)C(O)(c2ccccc2)c2ccccc2)C1 (stereo unspecified),inactive
6,C#CCOC(C(=O)OCCN(C)C)(c1ccccc1)c1ccccc1,inactive
7,CC(C)=CC1C(C(=O)OCc2cccc(Oc3ccccc3)c2)C1(C)C (stereo unspecified),inactive
8,CC[N+](CC)(CC)CC,inactive
9,CC(C)(C)NCC(O)c1cc(Cl)c(N)c(Cl)c1 (stereo unspecified),inactive
10,Oc1ccccc1-c1ccccc1,inactive
11,CC(C)(C)CC(C)(C)c1ccc(O)cc1,inactive
12,Cc1ccc2c(c1)C1CN(C)CCC1N2 (stereo unspecified),inactive
13,CCCN1CCC[C@@H]2Cc3[nH]ncc3C[C@H]21,inactive
14,COc1ccccc1N1CCNCC1,inactive
15,CC1NCCOC1c1ccccc1 (stereo unspecified),inactive
16,CN1C(=S)CN=C(c2ccccc2)c2cc(Cl)ccc21,inactive
